# Results filed as inconclusive are left out. Calls of active or inactive are those of the source. Calls come from the whole dose curve; as a rule, active = well fitted inhibition curve with a large enough effect in the repeat runs; inconclusive = weak or mixed curves; inactive = flat fitted curve, though single readings scatter.
# Biological target: Cytochrome P450 2D6 (Homo sapiens) (UniProt P10635)
# Test: Cytochrome P450 family 2 subfamily D member 6 (CYP2D6) small molecule antagonists: luciferase biochemical (cell-free) qHTS assay (AID 1645840); note: nearly all actives have a fitted effect of over 55% in size
# Conditions: P450-Glo CYP2D6 enzyme, luciferin luminescence, 1 h; series mostly up to 57.4 µM; activity change, negative = inhibition: at the top concentration
# How it was run: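 P450-Glo luminescent screen: recombinant CYP2D6 enzyme–proluciferin substrate mix preincubated with compound 10 min at room temperature, then NADPH regeneration added for 1 h at room temperature. Detection reagent added for 20 min; luciferin light read as relative luminescence units.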
# % is set by controls: 0 for no effect and ±100 for the full control effect; potency is the fitted concentration of half-maximal effect.
# Sequence of Cytochrome P450 2D6 (Homo sapiens) (P10635 whole entry, looked up): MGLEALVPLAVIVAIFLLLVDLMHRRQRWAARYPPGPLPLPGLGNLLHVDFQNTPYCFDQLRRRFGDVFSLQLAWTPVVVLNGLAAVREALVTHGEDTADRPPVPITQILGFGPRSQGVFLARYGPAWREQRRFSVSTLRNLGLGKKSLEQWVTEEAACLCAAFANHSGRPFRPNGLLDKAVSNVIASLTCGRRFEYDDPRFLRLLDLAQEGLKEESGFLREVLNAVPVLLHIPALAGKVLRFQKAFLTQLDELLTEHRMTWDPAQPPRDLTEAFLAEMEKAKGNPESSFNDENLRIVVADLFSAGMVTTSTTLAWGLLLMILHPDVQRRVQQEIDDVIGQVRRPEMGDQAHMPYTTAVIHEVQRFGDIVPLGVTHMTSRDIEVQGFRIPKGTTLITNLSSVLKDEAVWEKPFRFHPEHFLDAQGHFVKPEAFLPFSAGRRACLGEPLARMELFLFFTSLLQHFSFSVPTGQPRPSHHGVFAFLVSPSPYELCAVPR
SMILES,"activity change, negative = inhibition",Potency
NC(=O)c1cccc2cn(-c3ccc(C4CCCNC4)cc3)nc12 (centres undefined),-18.1% (inactive),–
CN1CCN(Cc2ccc(-c3cnc4[nH]cc(-c5ccc6[nH]ccc6c5)c4c3)cc2)CC1,–,2.13 µM (active)
Cc1cccc(Oc2cnc(=O)[nH]c2)c1,1.3% (inactive),–
CC(C)CCC(=O)CC1c2ccccc2C(=O)N1c1ccc2ccc(Cl)nc2n1 (centres undefined),20.3% (inactive),–
O=C(Nc1ccc(S(=O)(=O)Nc2nccs2)cc1)C(c1ccccc1)c1ccccc1,–,19 µM (active)
COCCOc1ccc(N2CCN(CCn3ncc4c3nc(N)n3nc(-c5ccco5)nc43)CC2)cc1,-1.36% (inactive),–
O=C(NCc1cccc(O)c1)Nc1nc(-c2ccncc2)cs1,–,0.849 µM (active)
CCN1CCN(Cc2ccc(NC(=O)c3ccc(C)c(/C=C/c4cnc5[nH]ccc5c4OC)c3)cc2C(F)(F)F)CC1,–,6.74 µM (active)
C[C@@H]1CN(Cc2ccccc2)C[C@H]1c1nc2c(cnn2C2CCOCC2)c(=O)[nH]1,-16.7% (inactive),–
CNCc1ccc(-c2cc(-c3nc(-c4ccc(S(=O)(=O)C(C)C)cc4)cnc3N)on2)cc1,-4.86% (inactive),–
CNC(=S)NS(=O)(=O)c1cc(CCNC(=O)c2cc(Cl)ccc2OC)ccc1OC,-25.4% (inactive),–
Cc1onc(C(=O)N2CCN(C(c3ccc(Cl)cc3)c3ccc(Cl)cc3)CC2)c1[N+](=O)[O-],10% (inactive),–
CC(C)(C)c1ccc(S(=O)(=O)NCc2ccc(C(=O)Nc3cccnc3)cc2)cc1,–,6.74 µM (active)
CN1CCc2nc(C(=O)N[C@@H]3C[C@@H](C(=O)N(C)C)CC[C@@H]3NC(=O)C(=O)Nc3ccc(Cl)cn3)sc2C1,23.9% (inactive),–
